Measurements published in the supplement of paper PMC10849652.
Of roughly 7,900 targets only a part is listed; those with a hit were picked by preference. About 0.6% of all pairs of compound and target were hits. Unmarked numbers belong to inactive results.

What was measured:
Experiment in all cases: log2 fold change, soluble protein after heating vs DMSO (PISA); higher = thermal stabilisation; K562 cells, 10 uM, 30 min; active = over 0.2 and 3.5 SD of the protein, either way, in both replicates (recomputed)
filanesib = compound: CON(C)C(=O)N1N=C(c2cc(F)ccc2F)S[C@@]1(CCCN)c1ccccc1 [filanesib]
Method in brief: (§1)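 K562 cells at 2×10^6 cells/mL were given 10 μM compound for 30 min. Aliquots then went through 3 min of heating across 48°C-58°C, were pooled, and were extracted in PBS with 0.5% NP-40 at 4°C, and the supernatant after 21,000xg for 90 min was quantified by TMTpro 16plex LC-MS/MS with channel sums equalised. Thermal stability relative to control samples, from duplicates, is given as log2 fold change.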

zotarolimus = compound: CO[C@H]1C[C@@H]2CC[C@@H](C)[C@@](O)(O2)C(=O)C(=O)N2CCCC[C@H]2C(=O)O[C@H]([C@H](C)C[C@@H]2CC[C@H](n3cnnn3)[C@H](OC)C2)CC(=O)[C@H](C)/C=C(\C)[C@@H](O)[C@@H](OC)C(=O)[C@H](C)C[C@H](C)/C=C/C=C/C=C/1C [zotarolimus]
Method in brief: as §1

idasanutlin = compound: COc1cc(C(=O)O)ccc1NC(=O)[C@@H]1N[C@@H](CC(C)(C)C)[C@](C#N)(c2ccc(Cl)cc2F)[C@H]1c1cccc(Cl)c1F [idasanutlin]
Method in brief: as §1

alisertib = compound: COc1cc(Nc2ncc3c(n2)-c2ccc(Cl)cc2C(c2c(F)cccc2OC)=NC3)ccc1C(=O)O [alisertib]
Method in brief: as §1

[1] = compound: COc1cc2nc(-c3cc(F)ccc3O)nc(N[C@@H]3CNC[C@H]3C(C)(C)O)c2cc1OC
Method in brief: as §1

gefitinib = compound: COc1cc2ncnc(Nc3ccc(F)c(Cl)c3)c2cc1OCCCN1CCOCC1 [gefitinib]
Method in brief: as §1

[2] = compound: COc1cccc2cc(-c3nc([C@H]4CC[C@H](C(=O)O)CC4)n4ncnc(N)c34)[nH]c12
Method in brief: as §1

lapatinib = compound: CS(=O)(=O)CCNCc1ccc(-c2ccc3ncnc(Nc4ccc(OCc5cccc(F)c5)c(Cl)c4)c3c2)o1 [lapatinib]
Method in brief: as §1

pictilisib = compound: CS(=O)(=O)N1CCN(Cc2cc3nc(-c4cccc5[nH]ncc45)nc(N4CCOCC4)c3s2)CC1 [pictilisib]
Method in brief: as §1

[3] = compound: CS(=O)(=O)c1ccc(-c2cnc(N)c(C(=O)Nc3ccccc3)n2)cc1
Method in brief: as §1

[4] = compound: C[C@@H]1COCCN1C2=NC(=NC(=C2)C3(CC3)S(=O)(=O)C)C4=C5C=CNC5=CC=C4
Method in brief: as §1

[5] = compound: C[C@H](C1=CC=C(C=C1)C(=O)NC2=C3C=CNC3=NC=C2)N
Method in brief: as §1

duvelisib = compound: C[C@H](Nc1ncnc2nc[nH]c12)c1cc2cccc(Cl)c2c(=O)n1-c1ccccc1 [duvelisib]
Method in brief: as §1

gandotinib = compound: Cc1cc(Nc2cc(CN3CCOCC3)c3nc(C)c(Cc4ccc(Cl)cc4F)n3n2)n[nH]1 [gandotinib]
Method in brief: as §1

tozasertib = compound: Cc1cc(Nc2cc(N3CCN(C)CC3)nc(Sc3ccc(NC(=O)C4CC4)cc3)n2)n[nH]1 [tozasertib]
Method in brief: as §1

[6] = compound: Cc1cc(SCc2sc(-c3ccc(C(F)(F)F)cc3)nc2C)ccc1OCC(=O)O
Method in brief: as §1

ispinesib = compound: Cc1ccc(C(=O)N(CCCN)[C@@H](c2nc3cc(Cl)ccc3c(=O)n2Cc2ccccc2)C(C)C)cc1 [ispinesib]
Method in brief: as §1

[7] = compound: COC1=CC=C(C=C1)CN2C=CC3=C2C=C(C=C3)C(=O)NO
Method in brief: as §1

crizotinib = compound: C[C@@H](Oc1cc(-c2cnn(C3CCNCC3)c2)cnc1N)c1c(Cl)ccc(F)c1Cl [crizotinib]
Method in brief: as §1

doramapimod = compound: Cc1ccc(-n2nc(C(C)(C)C)cc2NC(=O)Nc2ccc(OCCN3CCOCC3)c3ccccc23)cc1 [doramapimod]
Method in brief: as §1

Chain of UniProt Q8N9U0 (Q8N9U0 whole entry, looked up): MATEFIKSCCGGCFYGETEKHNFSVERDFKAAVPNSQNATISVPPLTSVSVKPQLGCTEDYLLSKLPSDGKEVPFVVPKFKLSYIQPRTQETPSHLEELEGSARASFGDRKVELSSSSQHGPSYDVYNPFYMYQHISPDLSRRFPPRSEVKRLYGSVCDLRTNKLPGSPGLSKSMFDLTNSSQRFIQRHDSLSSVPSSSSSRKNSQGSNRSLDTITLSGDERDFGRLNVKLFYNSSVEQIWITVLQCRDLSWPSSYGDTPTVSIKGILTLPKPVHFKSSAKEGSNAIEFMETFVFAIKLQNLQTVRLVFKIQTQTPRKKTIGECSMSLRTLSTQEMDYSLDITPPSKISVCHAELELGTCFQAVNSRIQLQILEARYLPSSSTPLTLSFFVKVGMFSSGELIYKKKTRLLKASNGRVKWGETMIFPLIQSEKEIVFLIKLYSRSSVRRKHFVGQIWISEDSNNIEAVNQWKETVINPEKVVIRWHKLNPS
Chain of UniProt Q8N5G0 (Q8N5G0 whole entry, looked up): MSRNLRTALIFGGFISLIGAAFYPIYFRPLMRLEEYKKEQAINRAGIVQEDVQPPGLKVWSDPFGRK
Chain of UniProt Q9Y5J6 (Q9Y5J6 whole entry, looked up): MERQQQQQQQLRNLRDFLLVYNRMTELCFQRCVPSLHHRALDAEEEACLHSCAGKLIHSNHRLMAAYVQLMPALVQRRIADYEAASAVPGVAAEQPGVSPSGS
Chain of UniProt O60749 (O60749 whole entry, looked up): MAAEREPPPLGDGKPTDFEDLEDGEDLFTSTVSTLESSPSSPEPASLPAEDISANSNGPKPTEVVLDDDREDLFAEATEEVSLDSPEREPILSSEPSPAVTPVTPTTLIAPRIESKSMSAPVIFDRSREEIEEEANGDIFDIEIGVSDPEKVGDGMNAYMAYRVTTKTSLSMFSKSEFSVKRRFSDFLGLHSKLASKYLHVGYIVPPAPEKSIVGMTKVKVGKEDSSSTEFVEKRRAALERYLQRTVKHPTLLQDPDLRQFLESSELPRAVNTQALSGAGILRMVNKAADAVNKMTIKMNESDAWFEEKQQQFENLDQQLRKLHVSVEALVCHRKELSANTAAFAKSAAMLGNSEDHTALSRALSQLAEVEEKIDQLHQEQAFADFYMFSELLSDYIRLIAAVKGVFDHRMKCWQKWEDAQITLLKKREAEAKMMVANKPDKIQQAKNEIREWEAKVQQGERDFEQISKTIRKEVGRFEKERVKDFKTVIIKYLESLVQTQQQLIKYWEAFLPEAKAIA
Chain of UniProt Q6ZRS2 (Q6ZRS2 whole entry, looked up): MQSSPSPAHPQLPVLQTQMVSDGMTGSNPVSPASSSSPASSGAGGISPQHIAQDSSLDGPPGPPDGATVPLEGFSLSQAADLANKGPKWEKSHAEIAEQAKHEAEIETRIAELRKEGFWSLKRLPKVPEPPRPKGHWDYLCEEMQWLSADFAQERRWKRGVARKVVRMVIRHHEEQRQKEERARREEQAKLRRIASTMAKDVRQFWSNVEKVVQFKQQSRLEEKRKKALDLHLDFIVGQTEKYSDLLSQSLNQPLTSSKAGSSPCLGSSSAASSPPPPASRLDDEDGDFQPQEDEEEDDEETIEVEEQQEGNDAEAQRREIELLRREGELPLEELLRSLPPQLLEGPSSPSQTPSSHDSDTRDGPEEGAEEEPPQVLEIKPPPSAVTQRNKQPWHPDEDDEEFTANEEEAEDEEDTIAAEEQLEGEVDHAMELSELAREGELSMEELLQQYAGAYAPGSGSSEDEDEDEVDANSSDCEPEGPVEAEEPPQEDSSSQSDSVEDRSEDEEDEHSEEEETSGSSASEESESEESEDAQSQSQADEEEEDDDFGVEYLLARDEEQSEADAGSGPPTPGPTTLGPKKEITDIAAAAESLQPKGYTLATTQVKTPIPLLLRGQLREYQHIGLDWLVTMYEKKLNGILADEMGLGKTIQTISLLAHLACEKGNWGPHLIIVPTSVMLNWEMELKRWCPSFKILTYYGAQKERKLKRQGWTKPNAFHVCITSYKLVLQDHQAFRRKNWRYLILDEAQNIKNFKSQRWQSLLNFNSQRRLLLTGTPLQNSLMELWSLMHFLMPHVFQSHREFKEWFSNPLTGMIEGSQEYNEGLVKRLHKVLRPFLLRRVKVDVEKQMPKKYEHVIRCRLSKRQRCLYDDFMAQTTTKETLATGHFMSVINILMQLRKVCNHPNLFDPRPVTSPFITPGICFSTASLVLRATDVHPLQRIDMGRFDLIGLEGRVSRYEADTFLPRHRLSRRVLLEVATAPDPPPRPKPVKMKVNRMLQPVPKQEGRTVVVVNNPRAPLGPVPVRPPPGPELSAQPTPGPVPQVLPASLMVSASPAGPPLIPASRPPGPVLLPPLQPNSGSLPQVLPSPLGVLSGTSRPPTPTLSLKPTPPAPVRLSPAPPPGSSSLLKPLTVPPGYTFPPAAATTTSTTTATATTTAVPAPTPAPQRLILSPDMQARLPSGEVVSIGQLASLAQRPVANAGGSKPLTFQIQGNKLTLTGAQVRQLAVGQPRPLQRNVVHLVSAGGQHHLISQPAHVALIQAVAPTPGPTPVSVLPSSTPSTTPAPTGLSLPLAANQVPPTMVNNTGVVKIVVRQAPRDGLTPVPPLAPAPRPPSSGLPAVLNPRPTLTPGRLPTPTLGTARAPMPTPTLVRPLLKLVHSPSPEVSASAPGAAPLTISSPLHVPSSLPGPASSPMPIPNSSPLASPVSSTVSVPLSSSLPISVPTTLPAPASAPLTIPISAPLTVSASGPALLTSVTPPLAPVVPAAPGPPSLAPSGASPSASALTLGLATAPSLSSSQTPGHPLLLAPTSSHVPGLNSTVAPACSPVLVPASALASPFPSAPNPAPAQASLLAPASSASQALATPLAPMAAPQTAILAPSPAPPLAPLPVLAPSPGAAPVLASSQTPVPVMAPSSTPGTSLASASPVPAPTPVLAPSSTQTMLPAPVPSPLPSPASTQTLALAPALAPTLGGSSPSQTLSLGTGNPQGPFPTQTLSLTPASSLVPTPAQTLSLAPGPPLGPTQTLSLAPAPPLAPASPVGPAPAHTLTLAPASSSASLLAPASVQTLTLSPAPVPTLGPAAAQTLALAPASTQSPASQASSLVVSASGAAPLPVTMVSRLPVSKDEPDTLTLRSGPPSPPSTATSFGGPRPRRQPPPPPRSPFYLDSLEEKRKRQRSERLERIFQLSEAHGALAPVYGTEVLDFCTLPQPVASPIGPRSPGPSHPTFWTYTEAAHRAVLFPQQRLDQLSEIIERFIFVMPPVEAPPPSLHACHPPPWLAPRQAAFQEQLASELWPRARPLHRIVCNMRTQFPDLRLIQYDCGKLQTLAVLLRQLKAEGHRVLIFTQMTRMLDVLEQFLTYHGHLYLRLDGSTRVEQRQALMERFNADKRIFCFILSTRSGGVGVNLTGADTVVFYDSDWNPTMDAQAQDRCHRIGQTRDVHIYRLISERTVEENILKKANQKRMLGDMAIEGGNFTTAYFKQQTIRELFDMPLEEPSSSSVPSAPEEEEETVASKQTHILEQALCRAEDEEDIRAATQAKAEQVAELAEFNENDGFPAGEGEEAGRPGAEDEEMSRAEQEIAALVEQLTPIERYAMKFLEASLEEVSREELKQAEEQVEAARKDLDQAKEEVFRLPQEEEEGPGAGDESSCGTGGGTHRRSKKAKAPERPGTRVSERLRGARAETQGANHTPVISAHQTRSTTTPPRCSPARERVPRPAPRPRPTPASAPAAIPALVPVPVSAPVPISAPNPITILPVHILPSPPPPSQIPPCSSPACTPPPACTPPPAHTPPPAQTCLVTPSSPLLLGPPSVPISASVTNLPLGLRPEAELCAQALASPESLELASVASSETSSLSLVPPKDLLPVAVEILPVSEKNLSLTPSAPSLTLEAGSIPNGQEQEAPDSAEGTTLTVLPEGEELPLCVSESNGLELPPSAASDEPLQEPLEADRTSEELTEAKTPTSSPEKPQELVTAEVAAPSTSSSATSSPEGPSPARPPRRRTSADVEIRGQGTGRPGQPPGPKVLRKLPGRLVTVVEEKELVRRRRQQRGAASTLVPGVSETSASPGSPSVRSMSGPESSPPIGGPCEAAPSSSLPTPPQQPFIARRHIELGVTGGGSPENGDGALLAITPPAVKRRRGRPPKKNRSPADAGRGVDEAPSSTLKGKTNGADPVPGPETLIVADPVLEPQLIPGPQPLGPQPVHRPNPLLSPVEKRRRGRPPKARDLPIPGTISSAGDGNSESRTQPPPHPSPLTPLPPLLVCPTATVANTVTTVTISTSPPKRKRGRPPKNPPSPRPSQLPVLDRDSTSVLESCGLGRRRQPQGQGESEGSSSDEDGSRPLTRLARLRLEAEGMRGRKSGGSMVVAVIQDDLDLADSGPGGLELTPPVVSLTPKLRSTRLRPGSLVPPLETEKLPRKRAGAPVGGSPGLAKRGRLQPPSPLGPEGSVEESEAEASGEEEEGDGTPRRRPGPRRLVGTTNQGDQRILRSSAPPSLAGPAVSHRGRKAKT
Chain of UniProt Q969X1 (Q969X1 whole entry, looked up): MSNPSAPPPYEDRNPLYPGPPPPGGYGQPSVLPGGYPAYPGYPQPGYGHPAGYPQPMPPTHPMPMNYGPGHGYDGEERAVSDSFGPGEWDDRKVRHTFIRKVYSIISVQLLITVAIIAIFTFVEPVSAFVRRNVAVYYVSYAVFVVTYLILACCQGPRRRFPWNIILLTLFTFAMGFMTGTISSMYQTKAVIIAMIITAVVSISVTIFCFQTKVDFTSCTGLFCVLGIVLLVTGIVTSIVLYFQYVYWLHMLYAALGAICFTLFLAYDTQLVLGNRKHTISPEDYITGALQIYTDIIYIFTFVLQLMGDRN
Chain of UniProt Q969S0 (Q969S0 whole entry, looked up): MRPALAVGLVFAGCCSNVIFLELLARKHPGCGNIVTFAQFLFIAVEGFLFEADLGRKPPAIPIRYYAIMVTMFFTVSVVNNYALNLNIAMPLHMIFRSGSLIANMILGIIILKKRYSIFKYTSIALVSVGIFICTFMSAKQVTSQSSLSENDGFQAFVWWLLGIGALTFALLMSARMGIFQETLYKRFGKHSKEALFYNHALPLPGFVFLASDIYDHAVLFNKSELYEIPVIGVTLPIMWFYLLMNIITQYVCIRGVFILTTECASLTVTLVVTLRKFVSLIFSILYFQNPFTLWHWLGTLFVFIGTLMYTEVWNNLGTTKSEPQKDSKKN

Target	log2 fold change (filanesib)	log2 fold change (zotarolimus)	log2 fold change (idasanutlin)	log2 fold change (alisertib)	log2 fold change [1]	log2 fold change (gefitinib)	log2 fold change [2]	log2 fold change (lapatinib)	log2 fold change (pictilisib)	log2 fold change [3]	log2 fold change [4]	log2 fold change [5]	log2 fold change (duvelisib)	log2 fold change (gandotinib)	log2 fold change (tozasertib)	log2 fold change [6]	log2 fold change (ispinesib)	log2 fold change [7]	log2 fold change (crizotinib)	log2 fold change (doramapimod)
SMIM20 isoform 2 (UniProt Q8N5G0)	0.093	-0.037	0.095	-0.056	0.024	0.057	0.091	-0.044	-0.044	-0.014	0.126	0.019	0.086	0.068	0.069	-0.068	0.089	–	–	–
TBP (UniProt P20226)	–	-0.1	-0.076	0.148	0.072	0.044	0.081	0.023	–	–	-0.021	0.303	-0.135	–	0.072	-0.098	-0.006	-0.014	0.048	-0.023
SSBP4 (UniProt U3KPY3)	–	–	–	0.023	–	–	0.212	–	–	–	–	–	–	–	–	–	–	–	–	–
SPIRE1 (UniProt Q08AE8)	–	-0.051	-0.023	-0.033	–	-0.013	0.049	–	0.188	–	-0.324	0.087	–	0.344	-0.052	–	-0.073	-0.509 (active)	-0.105	0.096
SNX2 isoform 2 (UniProt O60749)	-0.234	0.022	-0.054	–	0.462	–	–	0.041	–	0.135	0.071	0.108	0.015	–	–	-0.029	–	0.258	-0.145	0.17
SRCAP (UniProt Q6ZRS2)	0.097	-0.02	–	-0.091	-0.067	0.198	0.062	0.049	0.015	-0.015	–	-0.111	0.039	-0.069	0.064	-0.035	0	-0.083	-0.276	0.051
SLC35F6 (UniProt Q8N357)	-0.001	0.016	0.02	-0.052	0.033	0	0.037	-0.076	–	-0.247	0.021	0.076	-0.049	–	0.034	-0.219	-0.083	–	–	–
SSBP4 (UniProt Q9BWG4)	-0.601	–	0.122	0.018	0.076	-0.001	0.029	-0.145	0.117	-0.054	–	–	0.255	-0.121	-0.014	0.123	0.148	-0.065	-0.034	0.103
SLC35B4 (UniProt Q969S0)	-0.119	–	0.027	0.032	–	0.149	0.076	–	–	0.016	0.048	–	–	–	0.063	–	–	-0.076	0.256	0.038
SP2 (UniProt Q02086)	0.012	–	0.277	–	–	–	–	–	–	-0.14	–	–	-0.08	–	–	0.125	–	-0.319	0.083	-0.06
TC2N (UniProt Q8N9U0)	–	–	-0.003	0.012	–	-0.066	0.127	–	–	–	–	–	0.256	–	-0.095	-0.072	-0.071	–	–	–
TIMM10B (UniProt Q9Y5J6)	-0.068	0.023	0.009	-0.205	0.048	0.022	0.143	-0.248	-0.126	0.107	0.129	0.031	0.308	0.087	-0.114	-0.161	0.077	–	–	–
TMBIM1 (UniProt Q969X1)	-0.161	-0.117	0.013	-0.018	-0.254	-0.004	0.088	0.172	0.138	-0.03	-0.043	0.274	0.042	-0.017	-0.154	-0.026	0.303	–	–	–
SMPD4 isoform 2 (UniProt Q9NXE4)	–	0.043	-0.16	-0.117	-0.308	–	0.003	0.131	-0.108	–	–	-0.061	0.069	-0.263	-0.163	0.09	–	-0.011	-0.21	0.027
SLC9A6 isoform 3 (UniProt Q92581)	–	-0.051	0.098	–	0.055	–	–	-0.072	–	–	–	-0.018	-0.001	–	-0.126	-0.137	–	–	–	–
SYK (UniProt P43405)	–	0.066	0.25	–	0.204	–	–	0.06	–	–	-0.093	0.053	0.13	–	0.031	0.405	-0.216	0.085	–	0.179
